# Source: PMC7862700, “An all-to-all approach to the identification of sequence-specific readers for epigenetic DNA modifications on cytosine”
# Experiments:
# Assay in all cases: DAPPL (digital affinity profiling via proximity ligation, sequencing); 10 mM Tris-HCl pH 7.5, 50 mM NaCl, 1 mM DTT, 4% glycerol, room temperature, 30 min; GST-TFs on glutathione beads, 16-mer random dsDNA library, 0.1% formaldehyde crosslink after washing; high values mean tight binding
# [1] = biological target: T1, FEV (Homo sapiens, UniProt Q99581 1-238); details: protein: recombinant; tags: N-terminal GST; dsDNA, one strand shown
# T1 sequence: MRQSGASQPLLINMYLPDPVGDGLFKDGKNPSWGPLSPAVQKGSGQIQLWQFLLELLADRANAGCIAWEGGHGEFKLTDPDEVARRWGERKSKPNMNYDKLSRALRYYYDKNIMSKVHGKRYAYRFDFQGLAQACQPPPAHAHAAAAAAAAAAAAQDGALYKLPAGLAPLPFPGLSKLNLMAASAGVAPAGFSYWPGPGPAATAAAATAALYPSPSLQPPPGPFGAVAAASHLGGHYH
# Outline: (§1)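 Yeast served to express human transcription factors as GST fusions, which were then captured on glutathione beads and labelled with DNA barcodes. Pooled with a tag-only sample, they were incubated with 200 nmole of a 16-mer random double-stranded DNA library for 30 min at room temperature in Tris/NaCl/DTT/glycerol buffer, washed, crosslinked with 0.1% formaldehyde, ligated by proximity, amplified by PCR and sequenced. Dividing each hexamer's read frequency for a factor by its frequency for the tag-only sample gives the binding signal.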
# [2] = biological target: ETV5 (Homo sapiens, UniProt P41161 1-510); details: protein: recombinant; tags: N-terminal GST; dsDNA, one strand shown
# Outline: as §1
# [3] = biological target: HSF1 (Homo sapiens, UniProt Q00613 1-529); details: protein: recombinant; tags: N-terminal GST; chain copies: 3; dsDNA, one strand shown
# Outline: as §1
# [4] = biological target: T2, SPIC (Homo sapiens, UniProt Q8N5J4 1-248); details: protein: recombinant; tags: N-terminal GST; dsDNA, one strand shown
# T2 sequence: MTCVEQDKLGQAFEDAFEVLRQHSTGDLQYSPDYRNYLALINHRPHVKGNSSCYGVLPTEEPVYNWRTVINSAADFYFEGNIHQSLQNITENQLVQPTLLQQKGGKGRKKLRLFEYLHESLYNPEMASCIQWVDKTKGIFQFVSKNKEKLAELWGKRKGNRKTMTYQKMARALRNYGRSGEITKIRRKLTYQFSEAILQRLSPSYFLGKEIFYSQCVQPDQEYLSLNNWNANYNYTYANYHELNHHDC
# Outline: as §1
# [5] = biological target: ELF4 (Homo sapiens, UniProt Q99607 1-663); details: protein: recombinant; tags: N-terminal GST; dsDNA, one strand shown
# Outline: as §1
# [6] = biological target: T3, ELK4 (Homo sapiens, UniProt P28324-2 1-405); details: protein: recombinant; tags: N-terminal GST; dsDNA, one strand shown
# T3 sequence: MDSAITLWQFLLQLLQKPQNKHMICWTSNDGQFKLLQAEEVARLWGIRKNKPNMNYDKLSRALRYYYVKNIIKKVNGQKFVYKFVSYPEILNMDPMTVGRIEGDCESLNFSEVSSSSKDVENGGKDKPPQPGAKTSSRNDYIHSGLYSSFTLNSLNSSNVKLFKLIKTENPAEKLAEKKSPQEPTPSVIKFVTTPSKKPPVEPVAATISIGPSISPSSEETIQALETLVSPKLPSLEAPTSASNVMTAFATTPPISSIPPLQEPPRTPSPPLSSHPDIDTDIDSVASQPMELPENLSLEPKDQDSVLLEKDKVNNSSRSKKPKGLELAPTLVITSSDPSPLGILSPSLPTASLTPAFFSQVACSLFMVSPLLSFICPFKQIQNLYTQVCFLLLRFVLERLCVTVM
# Outline: as §1
# [7] = biological target: T4, ETV2 (Homo sapiens, UniProt O00321 1-342); details: protein: recombinant; tags: N-terminal GST; dsDNA, one strand shown
# T4 sequence: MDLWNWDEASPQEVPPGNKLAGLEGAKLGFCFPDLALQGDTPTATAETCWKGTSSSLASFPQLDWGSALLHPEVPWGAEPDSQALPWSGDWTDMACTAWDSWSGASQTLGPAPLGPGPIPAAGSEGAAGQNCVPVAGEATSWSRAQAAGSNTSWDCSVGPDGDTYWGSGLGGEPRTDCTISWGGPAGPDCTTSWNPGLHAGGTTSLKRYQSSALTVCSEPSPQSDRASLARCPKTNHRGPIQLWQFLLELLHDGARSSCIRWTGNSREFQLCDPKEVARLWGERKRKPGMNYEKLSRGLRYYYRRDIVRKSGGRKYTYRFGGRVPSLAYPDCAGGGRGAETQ
# Outline: as §1
# [8] = biological target: T5, ELF3 (Homo sapiens, UniProt P78545 1-371); details: protein: recombinant; tags: N-terminal GST; dsDNA, one strand shown
# T5 sequence: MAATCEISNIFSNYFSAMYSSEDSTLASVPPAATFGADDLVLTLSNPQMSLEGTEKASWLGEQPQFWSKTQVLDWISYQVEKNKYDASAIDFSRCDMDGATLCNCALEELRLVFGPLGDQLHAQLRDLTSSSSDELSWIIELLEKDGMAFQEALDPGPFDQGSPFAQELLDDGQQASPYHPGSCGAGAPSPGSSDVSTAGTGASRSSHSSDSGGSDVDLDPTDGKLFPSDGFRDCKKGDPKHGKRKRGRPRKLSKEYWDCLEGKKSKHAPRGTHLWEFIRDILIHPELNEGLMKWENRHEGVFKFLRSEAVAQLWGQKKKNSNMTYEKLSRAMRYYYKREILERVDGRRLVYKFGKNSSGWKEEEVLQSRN
# Outline: as §1
# [9] = biological target: CRX (Homo sapiens, UniProt O43186 1-299); details: protein: recombinant; tags: N-terminal GST; dsDNA, one strand shown
# Outline: as §1
# [10] = biological target: ETV1 (Homo sapiens, UniProt P50549 1-477); details: protein: recombinant; tags: N-terminal GST; dsDNA, one strand shown
# Outline: as §1
# [11] = biological target: T6, ERF (Homo sapiens, UniProt P50548 1-548); details: protein: recombinant; tags: N-terminal GST; dsDNA, one strand shown
# T6 sequence: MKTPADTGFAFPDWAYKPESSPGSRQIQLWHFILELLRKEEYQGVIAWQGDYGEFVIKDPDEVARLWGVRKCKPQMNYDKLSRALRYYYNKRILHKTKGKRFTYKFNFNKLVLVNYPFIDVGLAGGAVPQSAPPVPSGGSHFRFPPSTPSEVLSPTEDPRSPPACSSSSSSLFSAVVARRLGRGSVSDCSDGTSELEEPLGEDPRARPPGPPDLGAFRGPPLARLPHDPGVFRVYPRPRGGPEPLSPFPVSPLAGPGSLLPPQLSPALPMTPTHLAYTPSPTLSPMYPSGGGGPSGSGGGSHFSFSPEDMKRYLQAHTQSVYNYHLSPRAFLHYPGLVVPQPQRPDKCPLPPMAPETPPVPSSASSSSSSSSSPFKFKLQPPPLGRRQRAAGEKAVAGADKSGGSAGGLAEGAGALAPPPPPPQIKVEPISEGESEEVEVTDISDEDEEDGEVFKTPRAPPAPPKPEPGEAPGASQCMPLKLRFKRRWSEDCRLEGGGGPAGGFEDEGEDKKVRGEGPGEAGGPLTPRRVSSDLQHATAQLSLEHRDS
# Outline: as §1
# [12] = biological target: T7, ETV3L (Homo sapiens, UniProt Q6ZN32 1-361); details: protein: recombinant; tags: N-terminal GST; dsDNA, one strand shown
# T7 sequence: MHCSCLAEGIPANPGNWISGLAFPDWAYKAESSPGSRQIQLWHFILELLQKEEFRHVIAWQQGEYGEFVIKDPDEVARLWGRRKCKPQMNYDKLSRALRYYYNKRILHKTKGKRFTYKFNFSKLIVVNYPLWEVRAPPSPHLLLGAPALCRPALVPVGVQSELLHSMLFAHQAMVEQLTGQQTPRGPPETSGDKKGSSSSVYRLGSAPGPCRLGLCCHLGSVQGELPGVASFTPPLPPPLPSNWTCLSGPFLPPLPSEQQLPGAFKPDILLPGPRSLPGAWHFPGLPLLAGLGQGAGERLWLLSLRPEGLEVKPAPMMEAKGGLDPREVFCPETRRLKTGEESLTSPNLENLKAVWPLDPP
# Outline: as §1
# [13] = biological target: T8, ETS2 (Homo sapiens, UniProt P15036 1-469); details: protein: recombinant; tags: N-terminal GST; dsDNA, one strand shown
# T8 sequence: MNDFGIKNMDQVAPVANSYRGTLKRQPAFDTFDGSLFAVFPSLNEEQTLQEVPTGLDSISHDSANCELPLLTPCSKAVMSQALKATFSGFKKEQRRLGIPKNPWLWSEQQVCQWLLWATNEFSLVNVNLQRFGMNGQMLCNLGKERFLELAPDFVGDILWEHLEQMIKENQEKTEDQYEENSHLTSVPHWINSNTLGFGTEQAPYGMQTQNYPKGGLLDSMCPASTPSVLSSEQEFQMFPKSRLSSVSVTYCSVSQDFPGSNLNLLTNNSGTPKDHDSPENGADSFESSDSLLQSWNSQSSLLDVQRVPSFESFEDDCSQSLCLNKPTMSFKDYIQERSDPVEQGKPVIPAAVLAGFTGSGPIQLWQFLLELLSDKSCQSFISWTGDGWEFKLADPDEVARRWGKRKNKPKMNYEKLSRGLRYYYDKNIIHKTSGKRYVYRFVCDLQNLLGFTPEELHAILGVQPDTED
# Outline: as §1
# [14] = biological target: T9, SPDEF (Homo sapiens, UniProt O95238 1-335); details: protein: recombinant; tags: N-terminal GST; dsDNA, one strand shown
# T9 sequence: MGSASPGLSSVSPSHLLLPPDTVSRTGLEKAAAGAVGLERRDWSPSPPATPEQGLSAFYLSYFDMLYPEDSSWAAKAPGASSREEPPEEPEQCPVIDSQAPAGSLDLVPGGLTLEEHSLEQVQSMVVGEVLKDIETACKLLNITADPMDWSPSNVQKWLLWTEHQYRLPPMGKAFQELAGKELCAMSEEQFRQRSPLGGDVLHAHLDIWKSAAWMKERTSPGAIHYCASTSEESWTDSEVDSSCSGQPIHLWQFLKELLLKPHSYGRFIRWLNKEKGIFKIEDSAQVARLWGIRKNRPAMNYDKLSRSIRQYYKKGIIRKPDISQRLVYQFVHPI
# Outline: as §1
# [15] = biological target: T10, ETV7 (Homo sapiens, UniProt Q9Y603 1-341); details: protein: recombinant; tags: N-terminal GST; dsDNA, one strand shown
# T10 sequence: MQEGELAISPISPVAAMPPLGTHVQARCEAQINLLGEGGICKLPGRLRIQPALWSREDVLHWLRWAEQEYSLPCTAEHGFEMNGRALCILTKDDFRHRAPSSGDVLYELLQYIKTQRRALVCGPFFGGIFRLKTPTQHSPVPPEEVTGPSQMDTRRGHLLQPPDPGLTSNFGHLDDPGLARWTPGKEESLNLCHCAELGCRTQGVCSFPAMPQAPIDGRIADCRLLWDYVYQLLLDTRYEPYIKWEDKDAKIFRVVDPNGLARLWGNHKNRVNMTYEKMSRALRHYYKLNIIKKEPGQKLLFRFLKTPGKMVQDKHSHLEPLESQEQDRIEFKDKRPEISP
# Outline: as §1
# [16] = biological target: T11, ELF5 (Homo sapiens, UniProt Q9UKW6-2 1-255); details: protein: recombinant; tags: N-terminal GST; dsDNA, one strand shown
# T11 sequence: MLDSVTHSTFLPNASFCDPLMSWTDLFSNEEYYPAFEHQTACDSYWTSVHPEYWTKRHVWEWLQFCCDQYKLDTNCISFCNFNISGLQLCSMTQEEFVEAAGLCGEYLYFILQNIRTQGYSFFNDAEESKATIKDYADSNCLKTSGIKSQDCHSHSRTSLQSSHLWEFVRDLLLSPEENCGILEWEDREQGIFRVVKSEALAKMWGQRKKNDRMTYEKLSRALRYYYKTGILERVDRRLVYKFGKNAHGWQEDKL
# Outline: as §1
# [17] = biological target: T12, ETV3 (Homo sapiens, UniProt P41162-2 1-143); details: protein: recombinant; tags: N-terminal GST; dsDNA, one strand shown
# T12 sequence: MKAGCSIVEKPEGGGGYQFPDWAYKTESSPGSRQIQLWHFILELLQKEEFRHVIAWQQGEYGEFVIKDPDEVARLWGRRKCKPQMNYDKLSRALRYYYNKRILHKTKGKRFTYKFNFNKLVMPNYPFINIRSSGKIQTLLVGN
# Outline: as §1
# [18] = biological target: ETV6 (Homo sapiens, UniProt P41212 1-452); details: protein: recombinant; tags: N-terminal GST; dsDNA, one strand shown
# Outline: as §1
# HSF1, sequence (Q00613 whole entry): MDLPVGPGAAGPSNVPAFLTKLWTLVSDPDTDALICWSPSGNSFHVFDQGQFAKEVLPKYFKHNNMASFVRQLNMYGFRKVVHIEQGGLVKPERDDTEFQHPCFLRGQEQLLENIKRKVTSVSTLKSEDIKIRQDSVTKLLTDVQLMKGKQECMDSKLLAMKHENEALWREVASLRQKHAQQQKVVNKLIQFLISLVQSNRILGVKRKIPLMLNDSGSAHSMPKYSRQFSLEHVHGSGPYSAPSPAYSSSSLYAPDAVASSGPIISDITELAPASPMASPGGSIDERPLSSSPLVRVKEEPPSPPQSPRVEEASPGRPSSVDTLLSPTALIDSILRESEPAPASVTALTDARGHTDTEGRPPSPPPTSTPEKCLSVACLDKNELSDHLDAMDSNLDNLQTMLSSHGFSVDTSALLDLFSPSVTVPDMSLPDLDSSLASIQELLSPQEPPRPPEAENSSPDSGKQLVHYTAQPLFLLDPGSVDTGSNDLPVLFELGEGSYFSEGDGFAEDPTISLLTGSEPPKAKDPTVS
# ETV6, sequence (P41212 whole entry): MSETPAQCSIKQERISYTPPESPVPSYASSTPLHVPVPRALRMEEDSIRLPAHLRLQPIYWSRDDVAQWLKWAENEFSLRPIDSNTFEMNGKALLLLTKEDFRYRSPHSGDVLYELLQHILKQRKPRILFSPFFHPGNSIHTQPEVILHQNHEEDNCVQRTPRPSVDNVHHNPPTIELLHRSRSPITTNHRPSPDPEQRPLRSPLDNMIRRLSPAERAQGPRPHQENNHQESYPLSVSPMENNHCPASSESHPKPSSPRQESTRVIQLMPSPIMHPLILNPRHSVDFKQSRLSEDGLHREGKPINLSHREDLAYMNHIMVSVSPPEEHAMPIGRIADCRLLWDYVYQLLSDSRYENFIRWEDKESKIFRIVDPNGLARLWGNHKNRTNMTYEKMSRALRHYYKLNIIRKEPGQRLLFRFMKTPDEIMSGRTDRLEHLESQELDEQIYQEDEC
# ELF4, sequence (Q99607 whole entry): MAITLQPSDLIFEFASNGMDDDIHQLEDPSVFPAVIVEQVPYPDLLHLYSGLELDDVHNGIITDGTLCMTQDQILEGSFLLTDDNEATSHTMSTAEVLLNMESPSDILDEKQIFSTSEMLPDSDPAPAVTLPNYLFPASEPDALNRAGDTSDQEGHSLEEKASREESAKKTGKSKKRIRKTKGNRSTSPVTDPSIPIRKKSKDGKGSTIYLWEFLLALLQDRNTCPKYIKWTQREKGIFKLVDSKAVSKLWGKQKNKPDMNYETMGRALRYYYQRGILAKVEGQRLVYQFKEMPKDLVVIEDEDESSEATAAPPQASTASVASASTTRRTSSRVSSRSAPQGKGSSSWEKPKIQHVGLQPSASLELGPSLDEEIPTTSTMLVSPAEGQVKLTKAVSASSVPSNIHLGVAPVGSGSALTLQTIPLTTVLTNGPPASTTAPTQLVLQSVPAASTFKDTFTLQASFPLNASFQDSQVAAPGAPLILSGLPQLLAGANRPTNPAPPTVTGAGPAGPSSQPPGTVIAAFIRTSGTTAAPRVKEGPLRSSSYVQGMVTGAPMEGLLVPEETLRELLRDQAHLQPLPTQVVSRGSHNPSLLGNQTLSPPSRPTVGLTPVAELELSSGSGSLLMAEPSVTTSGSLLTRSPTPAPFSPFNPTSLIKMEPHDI
# ETV1, sequence (P50549 whole entry): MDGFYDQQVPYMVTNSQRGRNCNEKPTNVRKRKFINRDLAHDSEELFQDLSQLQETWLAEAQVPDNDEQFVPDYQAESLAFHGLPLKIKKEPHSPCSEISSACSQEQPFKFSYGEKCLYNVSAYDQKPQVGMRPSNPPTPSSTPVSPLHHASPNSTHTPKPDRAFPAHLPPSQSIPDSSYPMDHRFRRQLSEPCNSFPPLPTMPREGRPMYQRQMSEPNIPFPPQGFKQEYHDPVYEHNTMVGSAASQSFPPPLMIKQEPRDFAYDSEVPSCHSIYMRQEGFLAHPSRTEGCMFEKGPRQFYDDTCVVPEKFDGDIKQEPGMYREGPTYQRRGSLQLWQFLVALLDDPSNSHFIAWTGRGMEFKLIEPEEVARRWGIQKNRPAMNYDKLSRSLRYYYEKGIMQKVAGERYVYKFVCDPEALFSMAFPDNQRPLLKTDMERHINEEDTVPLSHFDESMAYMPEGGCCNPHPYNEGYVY
# ETV5, sequence (P41161 whole entry): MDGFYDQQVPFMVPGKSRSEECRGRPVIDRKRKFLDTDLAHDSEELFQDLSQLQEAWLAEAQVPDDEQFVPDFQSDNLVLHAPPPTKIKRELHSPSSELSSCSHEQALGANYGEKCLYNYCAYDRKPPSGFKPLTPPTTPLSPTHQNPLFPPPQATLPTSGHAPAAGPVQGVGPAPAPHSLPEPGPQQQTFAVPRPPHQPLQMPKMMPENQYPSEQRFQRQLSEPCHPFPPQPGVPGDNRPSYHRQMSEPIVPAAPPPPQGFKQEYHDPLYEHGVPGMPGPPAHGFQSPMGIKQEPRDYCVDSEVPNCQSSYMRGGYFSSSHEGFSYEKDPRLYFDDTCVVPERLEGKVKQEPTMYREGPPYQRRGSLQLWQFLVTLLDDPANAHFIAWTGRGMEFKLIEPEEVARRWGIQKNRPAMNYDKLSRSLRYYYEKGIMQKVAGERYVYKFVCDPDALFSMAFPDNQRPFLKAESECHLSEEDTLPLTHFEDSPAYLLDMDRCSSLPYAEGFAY
# CRX, sequence (O43186 whole entry): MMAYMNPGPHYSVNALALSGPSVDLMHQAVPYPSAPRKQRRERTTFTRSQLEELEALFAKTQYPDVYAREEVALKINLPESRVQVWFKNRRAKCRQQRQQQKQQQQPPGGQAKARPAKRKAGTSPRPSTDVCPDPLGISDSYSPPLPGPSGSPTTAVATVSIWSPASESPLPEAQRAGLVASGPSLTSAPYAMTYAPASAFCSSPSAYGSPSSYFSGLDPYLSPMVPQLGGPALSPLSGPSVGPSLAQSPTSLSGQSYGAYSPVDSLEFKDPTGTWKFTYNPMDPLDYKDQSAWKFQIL
sequence,measurement,setting,value
ATCGCC,binding signal,[1],"1.24 fold enrichment (6-mer frequency, TF over GST control)"
same,binding signal,[2],"1.23 fold enrichment (6-mer frequency, TF over GST control)"
same,binding signal,[3],"1.28 fold enrichment (6-mer frequency, TF over GST control)"
same,binding signal,[4],"1.31 fold enrichment (6-mer frequency, TF over GST control)"
same,binding signal,[5],"1.24 fold enrichment (6-mer frequency, TF over GST control)"
same,binding signal,[6],"1.28 fold enrichment (6-mer frequency, TF over GST control)"
same,binding signal,[7],"1.2 fold enrichment (6-mer frequency, TF over GST control)"
same,binding signal,[8],"1.12 fold enrichment (6-mer frequency, TF over GST control)"
same,binding signal,[9],"1.4 fold enrichment (6-mer frequency, TF over GST control)"
same,binding signal,[10],"1.32 fold enrichment (6-mer frequency, TF over GST control)"
same,binding signal,[11],"1.27 fold enrichment (6-mer frequency, TF over GST control)"
same,binding signal,[12],"1.32 fold enrichment (6-mer frequency, TF over GST control)"
same,binding signal,[13],"1.3 fold enrichment (6-mer frequency, TF over GST control)"
same,binding signal,[14],"1.12 fold enrichment (6-mer frequency, TF over GST control)"
same,binding signal,[15],"1.03 fold enrichment (6-mer frequency, TF over GST control)"
same,binding signal,[16],"1.25 fold enrichment (6-mer frequency, TF over GST control)"
same,binding signal,[17],"1.14 fold enrichment (6-mer frequency, TF over GST control)"
same,binding signal,[18],"1.28 fold enrichment (6-mer frequency, TF over GST control)"
